The text below walks through data of PubChem BioAssay (NCI).

What all share (assay): NCI-60 one-dose screen, 48 h (100 = growth as untreated, 0 = no growth, -100 = all killed)
In one assay the test system is SR leukemia. The conditions noted are these: 10 µM unless noted.
The test system of another assay is RPMI-8226 leukemia. The following applies: 10 µM unless noted.
The test system of a further assay is OVCAR-8 ovarian. The following applies: 10 µM unless noted.
A further assay deals with OVCAR-5 ovarian. The conditions noted are these: 10 µM unless noted.
The next assay has as its system OVCAR-4 ovarian. The conditions noted are these: 10 µM unless noted.
The test system of the next assay is SK-OV-3 ovarian. The conditions noted are these: 10 µM unless noted.
For another assay, the system named is IGROV1 ovarian. The following applies: 10 µM unless noted.
In the next assay the test system is OVCAR-3 ovarian. The following applies: 10 µM unless noted.
The subject of the next assay is HS 578T breast. The conditions noted are these: 10 µM.
Another assay deals with NCI/ADR-RES ovarian. The following applies: 10 µM unless noted.
In the next assay the test system is T-47D breast. The following applies: 10 µM unless noted.
In a further assay the test system is BT-549 breast. The following applies: 10 µM unless noted.
Another assay has as its system MDA-MB-435 melanoma. The conditions noted are these: 10 µM unless noted.
A further assay relates to SW-620 colon. The conditions noted are these: 10 µM unless noted.
For another assay, the system named is MCF7 breast. The following applies: 10 µM unless noted.
The next assay concerns HCT-116 colon. The conditions noted are these: 10 µM unless noted.
A further assay concerns HCC-2998 colon. The conditions noted are these: 10 µM.
The subject of a further assay is KM12 colon. The following applies: 10 µM unless noted.

This is part of a sample that, as a whole, favours compounds with a hit. Of some 83,000 tested, about 20% had one in any assay.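 Compound tested at a single concentration for 48 hours in 96-well plates; a percent growth value below 10 was scored as active.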 Unmarked numbers belong to inactive results. Active and inactive are the calls of the source.

Take `CC(C)=CCc1cc2c(cc1O)C1=C(C(=O)C3=C(C1=O)S(=O)(=O)CCN3)C(C=C(C)C)O2` (centres undefined): the growth in the assay on SR leukemia was 2.02% (active); in the assay on RPMI-8226 leukemia it was 9.78% (active); in the assay on OVCAR-8 ovarian, -5.83% (active); in the assay on OVCAR-5 ovarian it was -72.4% (active); in the assay with OVCAR-4 ovarian, -98.2% (active); in the assay with SK-OV-3 ovarian, -3.23% (active). Moreover, the growth in the assay on IGROV1 ovarian is -30.6% (active); in the assay with OVCAR-3 ovarian it was 0.0791% (active); in the assay with HS 578T breast, 11.1%; in the assay with NCI/ADR-RES ovarian, 73.8%; with T-47D breast, -2.63% (active); with BT-549 breast, -73.6% (active). Also, the growth in the assay on MDA-MB-435 melanoma is -52.6% (active); with SW-620 colon it was -18.9% (active); with MCF7 breast, -50.7% (active); in the assay with HCT-116 colon it was -24.8% (active); in the assay with HCC-2998 colon, -66% (active); with KM12 colon it was 13.6%.
Regarding `COc1ccc(C2CC(=O)c3c(O)c(OC)c(OC)c(OC)c3O2)c(O)c1` (centres undefined), the growth in the assay on SR leukemia is 23%; in the assay with RPMI-8226 leukemia it was 32.7%; in the assay on OVCAR-8 ovarian, 36.5%; in the assay on OVCAR-5 ovarian it was 54.2%; in the assay with OVCAR-4 ovarian, 48.9%; in the assay with SK-OV-3 ovarian, 42.9%. In addition, the growth in the assay on IGROV1 ovarian is 46.3%; with OVCAR-3 ovarian it was 0.132% (active); in the assay with HS 578T breast, 36.5%; in the assay with NCI/ADR-RES ovarian, 4.44% (active); in the assay with T-47D breast, 57.8%; in the assay with BT-549 breast, 60.6%. Further, the growth in the assay on MDA-MB-435 melanoma was -33.7% (active); with SW-620 colon, 26.2%; with MCF7 breast, 32.5%; with HCT-116 colon it was 10.2%; in the assay on HCC-2998 colon it was 15.9%; with KM12 colon it was 19.9%.
On to `CO[C@H](C(=O)N[C@@H](CCCCNC(=O)OCc1ccccc1)C(=O)OC(C)(C)C)[C@@H]1Cc2cc3cc(OC4CC(OC5CC(O)C(O)C(C)O5)C(O)C(C)O4)c(C)c(O)c3c(O)c2C(=O)[C@H]1OC1CC(OC2CC(OC3CC(C)(O)C(O)C(C)O3)C(O)C(C)O2)C(O)C(C)O1` (some centres undefined), for which the growth in the assay with SR leukemia is 7.17% (active); in the assay with RPMI-8226 leukemia, -5.01% (active); with OVCAR-8 ovarian, 12.9%; in the assay on OVCAR-5 ovarian it was -77.9% (active); in the assay with OVCAR-4 ovarian it was 43.1%; with SK-OV-3 ovarian it was -52.7% (active). In addition, the growth is 22.2% in the assay with IGROV1 ovarian; 24.8% with OVCAR-3 ovarian; -16.4% (active) in the assay with HS 578T breast; 73.2% in the assay with NCI/ADR-RES ovarian; 7.2% (active) in the assay on T-47D breast; -79.7% (active) with BT-549 breast. Further, the growth with MDA-MB-435 melanoma was -69.8% (active); with SW-620 colon, 3.71% (active); with MCF7 breast, 3.56% (active); in the assay with HCT-116 colon it was -63.9% (active); with HCC-2998 colon, -5.55% (active); in the assay with KM12 colon, -62.7% (active).
For the molecule `O=C(Cn1cncn1)Nc1ccc(-c2nc3ccccc3s2)cc1`, the growth in the assay on SR leukemia is 83.8%; with RPMI-8226 leukemia, 83.3%; in the assay with OVCAR-8 ovarian, 94.6%; in the assay on OVCAR-5 ovarian it was 115%; in the assay on OVCAR-4 ovarian, 80.6%; in the assay on SK-OV-3 ovarian, 99.9%. Moreover, the growth in the assay on IGROV1 ovarian was 92.4%; in the assay with OVCAR-3 ovarian, 91%; in the assay on HS 578T breast it was 103%; with NCI/ADR-RES ovarian it was 102%; in the assay with T-47D breast, 64.9%; with BT-549 breast, 91.5%. Also, the growth in the assay with MDA-MB-435 melanoma was 105%; with SW-620 colon, 106%; in the assay on MCF7 breast it was 36.1%; in the assay on HCT-116 colon it was 95.4%; in the assay on HCC-2998 colon, 93.9%; with KM12 colon, 98.2%.
For `Cc1ccccc1Nc1nc2nonc2nc1Nc1cccc(C)c1C`, the growth with SR leukemia was 66.8%; in the assay with RPMI-8226 leukemia, 24.4%; in the assay with OVCAR-8 ovarian, 54.3%; in the assay with OVCAR-5 ovarian, 98.9%; in the assay on OVCAR-4 ovarian it was 30.3%; in the assay with SK-OV-3 ovarian, 56.6%. For the same molecule, the growth with IGROV1 ovarian was 74%; with OVCAR-3 ovarian it was 35.8%; in the assay with HS 578T breast it was 72.6%; in the assay with NCI/ADR-RES ovarian, 56.5%; in the assay with T-47D breast, 16.2%; in the assay with BT-549 breast, 51.7%. For the same molecule, the growth is 55.7% in the assay with MDA-MB-435 melanoma; 77% in the assay with SW-620 colon; 43.3% in the assay with MCF7 breast; 43% in the assay with HCT-116 colon; 67.5% with HCC-2998 colon; 53.8% in the assay on KM12 colon.
Regarding `N#Cc1c(-c2ccc(C(F)(F)F)cc2)c(F)c(NCCC2CCC(O)C2)n2c1nc1ccccc12` (centres undefined), the growth in the assay on SR leukemia is 9.1% (active); in the assay with RPMI-8226 leukemia it was 49.5%; in the assay with OVCAR-8 ovarian, 45.4%; in the assay with OVCAR-5 ovarian it was 88.7%; in the assay with OVCAR-4 ovarian, 69.9%; in the assay with SK-OV-3 ovarian it was 43.2%. Also, the growth is 50.2% in the assay with IGROV1 ovarian; 79.9% in the assay on OVCAR-3 ovarian; 86.8% in the assay on HS 578T breast; 37.9% in the assay with NCI/ADR-RES ovarian; 67.9% in the assay with T-47D breast; 30.1% in the assay on BT-549 breast. Also, the growth with MDA-MB-435 melanoma is 84.1%; in the assay on SW-620 colon, 55.6%; in the assay on MCF7 breast, 46.2%; in the assay with HCT-116 colon, 30.7%; with HCC-2998 colon, 80.7%; in the assay on KM12 colon, 57.9%.
With `Cc1nn(-c2nc3ccccc3[nH]2)c2c1C(c1ccc(O)cc1)CC(=O)N2` (centres undefined), the growth with SR leukemia was 53.7%; in the assay with RPMI-8226 leukemia, 101%; in the assay on OVCAR-8 ovarian, 55.3%; in the assay on OVCAR-5 ovarian, 109%; with OVCAR-4 ovarian, 112%; in the assay on SK-OV-3 ovarian it was 84.3%. Further, the growth is 75.9% in the assay on IGROV1 ovarian; 93.2% with OVCAR-3 ovarian; 28.1% in the assay with HS 578T breast; 88.5% with NCI/ADR-RES ovarian; 88.7% in the assay on T-47D breast; 92.7% with BT-549 breast. The growth in the assay on MDA-MB-435 melanoma is 104%; in the assay on SW-620 colon, 93.5%; in the assay with MCF7 breast it was 109%; in the assay with HCT-116 colon, 101%; with HCC-2998 colon, 123%; in the assay on KM12 colon it was 60.3%.
`COc1ccc(Nc2ncccc2NC(=O)c2cn(Cc3cccc(Oc4ccccc4)c3)nn2)cc1`: the growth was 74.2% with SR leukemia; 86% in the assay on RPMI-8226 leukemia; 87.5% in the assay on OVCAR-8 ovarian; 105% in the assay with OVCAR-5 ovarian; 78.7% in the assay on OVCAR-4 ovarian; 103% in the assay with SK-OV-3 ovarian. The growth with IGROV1 ovarian is 98.8%; in the assay with OVCAR-3 ovarian it was 92%; in the assay on HS 578T breast, 95.7%; in the assay with NCI/ADR-RES ovarian, 76.6%; with T-47D breast, 79.1%; in the assay on BT-549 breast, 93.6%. Besides, the growth in the assay on MDA-MB-435 melanoma was 77.8%; in the assay on SW-620 colon, 106%; in the assay with MCF7 breast, 89.9%; with HCT-116 colon, 92.4%; with HCC-2998 colon, 115%; with KM12 colon, 84.8%.
